# High-throughput results: PubChem BioAssay, National Center for Advancing Translational Sciences (NCATS)
# Hits are enriched below; roughly 7.5% of the tested compounds scored in any of these assays.
# Rab9 prom act – activates the Rab9 promoter; Huh7 Rab9 promoter-luciferase reporter, luminescence, 24 h; Potency, µM (series often up to 9.22 µM), for the others: at the highest dose activation, negative = inhibition, usual class: activators; 320,000 tested, 2.8% active; further: % of control where 0% means no effect; nearly all actives have a fitted effect of over 60% in size
#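 Cell-based reporter: Huh7 stable for Rab9 promoter-driven luciferase, plated in reduced-serum medium with 10% FBS at 1500 cells/well, compound-treated 24 h at 37 °C, luminescence read after 10 min reagent.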
# SMN2 splice enh – increases expression of the SMN2 splice variant; 210,000 tested, 2.8% active; Potency, µM (titrated, usually from 46.1 µM), for inactives: top-dose activity change, positive = activation, usual class: activators; HEK293 SMN2-luciferase splicing reporter, luminescence, 30-36 h; further: % of control where 0% means no effect; nearly all actives have a fitted effect of over 55% in size
#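 HEK293 cells carry an SMN2 minigene-luciferase reporter in which exon 7 inclusion puts luciferase in frame. Cells were seeded at 2000 cells/well, attached for 10-12 hours, then exposed to compounds for 30-36 hours at 37C before ONE-Glo luminescence.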
# KinaseGlo FLuc – blocks Kinase-Glo luciferase, a counter-screen artifact | Q27757 | 200,000 tested, 0.28% active | Potency, µM (top dose mostly 38.3 µM), for the others: at the top dose activity change, negative = inhibition, usual class: inhibitors | Kinase-Glo luciferase, ATP luminescence, 8 min | AID 1379; further: on the % scale 0 is the no-effect control and ±100 the full control effect; nearly all actives have a fitted effect of over 60% in size
#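 Substrate mix (final 50 mM imidazole pH 7.2, 50 mM KCl, 7 mM MgCl2, 10 uM ATP, 0.01% Tween 20, 0.05% BSA) plus pin-tool compound, then Kinase-Glo detection mix; 8 min ambient, luminescence read.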
# NPC1 promoter act – activates the NPC1 promoter; Huh7 NPC1 promoter luciferase reporter, 24 h; Potency, µM (top dose mostly 9.22 µM), for the others: at the top dose activation, usual class: activators; 320,000 tested, 2.4% active; AID 485313; further: % of control where 0% means no effect; nearly all actives have a fitted effect of over 60% in size
#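 Luminescence read-out of NPC1 promoter-driven luciferase in stably transfected Huh7 cells; compounds delivered in DMSO and left 24 h at 37C, 5% CO2, qHTS titration format.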
# ELG1 genotox – genotoxicity induction in ELG1-luciferase HEK293T cells. HEK293T ELG1-luciferase reporter, luminescence, 16 h. Potency, µM (series often up to 46 µM), without a hit: at the top dose activity change, positive = activation, most hits filed as activators. 330,000 tested, 1.3% active; further: % of control where 0% means no effect; nearly all actives have a fitted effect of over 60% in size
#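 Cells (2,000/well) expressing the ELG1-luciferase fusion are dosed by pin tool and kept 16 hr at 37 °C, 5% CO2. Signal comes from ONE-Glo luciferase reagent after 30 min at room temperature.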
# FLuc counter – firefly luciferase modulation, counter-screen for miR-21 project; P08659; purified FLuc, Km substrates, luminescence inhibition; Potency, µM (top dose mostly 57.5 µM), for inactives: at the top dose activity change, negative = inhibition, most hits filed as inhibitors; 360,000 tested, 6.9% active;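 further: plate controls were vehicle for no effect and reference inhibitor for full effect; nearly all actives have a fitted effect of over 55% in size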
# Target sequence (P08659 whole entry, looked up): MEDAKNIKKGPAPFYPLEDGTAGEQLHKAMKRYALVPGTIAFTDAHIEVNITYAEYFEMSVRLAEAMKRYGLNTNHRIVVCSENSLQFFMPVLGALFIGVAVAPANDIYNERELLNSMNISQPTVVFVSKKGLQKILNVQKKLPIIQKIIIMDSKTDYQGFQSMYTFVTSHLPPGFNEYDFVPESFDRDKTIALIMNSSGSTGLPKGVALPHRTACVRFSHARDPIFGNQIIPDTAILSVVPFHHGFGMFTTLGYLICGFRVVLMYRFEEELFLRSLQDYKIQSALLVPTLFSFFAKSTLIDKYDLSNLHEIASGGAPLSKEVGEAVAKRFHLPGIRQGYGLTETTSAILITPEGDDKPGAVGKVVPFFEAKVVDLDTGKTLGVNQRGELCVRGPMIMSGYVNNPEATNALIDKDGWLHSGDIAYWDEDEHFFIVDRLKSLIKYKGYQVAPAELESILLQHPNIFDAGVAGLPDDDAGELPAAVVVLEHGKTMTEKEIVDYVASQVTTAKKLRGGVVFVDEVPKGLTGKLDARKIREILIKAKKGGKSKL
#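 Biochemical qHTS of compounds, final roughly 60 µM downward over six points, against 10 nM purified firefly luciferase using Km concentrations of substrates (10 uM D-luciferin, 10 uM ATP) in Tris acetate pH 7.5 buffer; luminescence output.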
# * hit, by the source's call; ? = inconclusive; / = no result shown; [ ] = remark or other dose. The call rests on the fitted dose curve; in most records, active means well fitted curve in the direction sought with a large enough effect; inconclusive means small, poorly fitted or top-dose-only effect, or another doubt; inactive means no such curve, though single readings can be large; an effect the other way counts as inactive or inconclusive. Potency means the concentration at half of the fitted maximal effect.
SMILES,Rab9 prom act,SMN2 splice enh,KinaseGlo FLuc,NPC1 promoter act,ELG1 genotox,FLuc counter
CN(CC(=O)Nc1ccc(F)cc1)C(=O)COC(=O)c1cccc(N(C)C)c1,1.4µM*,/,/,2.2µM*,?,?
N/C(=N\OC(=O)c1cc(Cl)ccc1Cl)c1ccccn1,5µM*,5µM*,-13%,?,?,1.5µM*
O=C(Nc1ccccc1)c1cccc(N2CCCC2=O)c1,?,?,-4%,?,10µM*,?
COc1cc(Cl)c(C)cc1NC(=O)CC1CCCC1,-1%,/,/,-1%,1%,1%
CCOC(=O)C1CCN(C(=O)c2ccc(C)o2)CC1,/,/,/,/,3%,/
COc1ccc(C(=O)Nc2cccc(NC(=O)c3cccs3)c2)cc1OC,8%,/,/,5%,-6%,11µM*
Cc1cc(C)n(-c2ccc(C(=O)Nc3ccc(N4CCOCC4)cc3)cc2)n1,9%,-64%,-4%,18%,-18%,-13%
O=C(O)CN1C(=O)/C(=C\c2cccc(OCc3ccccc3)c2)SC1=S,7%,/,/,3%,5%,15µM*
Cc1ccc(NC(=O)c2ccc(CSc3ccccn3)cc2)cc1,?,-6%,-3%,?,1%,?
O=[N+]([O-])c1ccc(C(=S)N2CCCC2)cc1,-3%,2%,-1%,0%,5%,-3%
O=C(Oc1ccc2c(c1)OCC2=O)c1ccc(Cl)cc1,0%,/,/,-6%,0%,?
O=C(Nc1ccc(-n2cccn2)cc1)C1CCCCN1Cc1cccc2c1OCO2 (stereo unspecified),-7%,/,/,-21%,3%[9.26 µM],2%
O=C(/C=C/c1ccc2ccccc2n1)c1cc(Cl)ccc1O,-2%,/,/,9%,11%,4.8µM*
CCC(C)(C)C1CCC2(CC1)NC(=O)N(CC(=O)NCCc1ccc(OC)c(OC)c1)C2=O (stereo unspecified),-2%,/,/,-3%,-4%,3%
CSc1ccc(/C=N/NC(=O)c2cc(O)cc(O)c2)cc1,?,?,?,?,?,9.5µM*
CC(C)OC(=O)c1ccc(NC(=O)C2C3CC4OC(=O)C2C4C3)cc1 (stereo unspecified),2.8µM*,11µM*,1%,?,12%,21µM*
CCc1ccc(NC(=S)NC(=O)CC(C)C)cc1,?,8.9µM*,-4%,?,?,7.6µM*
Cc1ccc(NC(=O)CSc2nc3c(oc4ccccc43)c(=O)n2Cc2ccco2)cc1,/,-1%,/,/,/,1%
Cc1ccc(CNc2nc3ccccc3n2C)cc1,0.5µM*,/,/,0.5µM*,?,2.4µM*
CC(=O)Oc1ccc(C(=O)Nc2nnc(C)s2)cc1,21%,26%,-3%,25%,?,21µM*
O=C(Nc1ccccc1C(=O)Nc1ccccc1)c1ccccc1F,-3%,/,/,-3%,-1%,0%
Cc1ccc(N=Cc2nc(-c3ccc(C)cc3)oc2O)cc1,16%,/,3%,11%,8%,-10%
CCOC(=O)c1cc(-c2ccccc2)sc1NC(=O)C(C)(C)C,-6%,-25%,-1%,0%,3%,0%
O=C(O)c1cc(N2CCOCC2)nc2ccccc12,0%,/,/,1%,1%,-5%
COc1ccccc1N1CCN(C(CNC(=O)C(=O)NCc2ccc(F)cc2)c2cccnc2)CC1 (stereo unspecified),/,/,/,/,/,-15%
COC(=O)c1ccc(C(/C=C/[C@@H](C)C(=O)N(C)C)NC(=O)OCc2ccccc2)cc1 (stereo partly specified),/,9%,0%,/,/,/
O=C(Nc1cccc(S(=O)(=O)N2CCOCC2)c1)C1COc2ccccc2O1 (stereo unspecified),2%,/,/,4%,-2%,1%
O=C(c1ccc(C#Cc2ccccc2)o1)N1CCN(c2ccccn2)CC1,3%,-14%,-5%,2%,1%,?
